Results: PubChem BioAssay (EPA / NIEHS)
Inconclusive results are not listed. Calls of active or inactive are those of the source. Rule for the calls: active = hit-call score of the fitted dose curve at least 0.9, where 1 is the maximum; inconclusive = response in the unintended direction; inactive = score below 0.9.

assay: TOX21_p53_BLA_p2_viability: Viability Assessment in the Tox21 HCT-116 p53 Agonism Beta-lactamase Assay, Phase 2 (AID 2283591);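 note: compound exposure lasted 16 h at 37 °C; actives lower the ATP signal meaning cytotoxicity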
Method in brief: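 HCT-116 p53-bla cells (4000/well) rested 5 h at 37C, then received compounds in DMSO (217-fold dilution) for 16 h at 37C, 5% CO2. After the CCF4 read, CellTiter-Glo was added; ATP luminescence was read after 30 min at room temperature.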

SMILES | outcome | AC50
Clc1ccc([C@@H]2C[C@H]3CC[C@@H]2N3)cn1 | inactive | –
CCCCC#N | inactive | –
Oc1cc(Cl)c(Cl)c(Cl)c1Cl | inactive | –
CC(=O)Nc1cc([As](=O)(O)O)ccc1O | inactive | –
CCOP(=O)(OCC)SCCSCC (tested in a mixture with another compound) | inactive | –
CC(C)CC(C)N (stereo not given) | inactive | –
CCCCCc1cc(O)c2c(c1)OC(C)(C)c1ccc(C)cc1-2 | – | 14.4 µM (active)
O=NN1CCN(N=O)CC1 | inactive | –
O=c1ccc2cc(O[C@@H]3O[C@H](CO)[C@@H](O)[C@H](O)[C@H]3O)c(O)cc2o1 | inactive | –
NCC(O)c1ccc(O)cc1 (stereo not given) | inactive | –
CN[C@H]1C[C@@H](N)[C@H](O)[C@@H](O[C@@H]2O[C@H](CO)[C@H](O)[C@@H]3OC4(O[C@H]23)O[C@H](C(N)CO)[C@H](O)[C@H](O)C4O)[C@@H]1O (stereo not given in full) | inactive | –
CCCCCCCCCCCCN=C(N)N | inactive | –
C[C@]12CCC(=O)C[C@@H]1CC[C@@H]1[C@@H]2CC[C@@]2(C)[C@H]1CC[C@]2(C)O | inactive | –
Clc1ccc(-c2ccc(Cl)c(Cl)c2Cl)c(Cl)c1Cl | inactive | –
Cc1ccccc1-n1c(C)nc2ccccc2c1=O | inactive | –
CCC1(c2ccccc2)C(=O)NC(=O)NC1=O | inactive | –
CC(C)(O)[C@@H]1[C@H]2OC(=O)[C@@H]1[C@]1(O)C[C@H]3O[C@]34C(=O)O[C@H]2[C@]14C (tested in a mixture with another compound) | inactive | –
C[C@@H]1CC[C@@]2(OC1)O[C@H]1[C@@H](O)[C@H]3[C@@H]4CC[C@H]5C[C@@H](O[C@@H]6O[C@H](CO)[C@H](O[C@@H]7O[C@H](CO)[C@@H](O)[C@H](O[C@@H]8OC[C@@H](O)[C@H](O)[C@H]8O)[C@H]7O[C@@H]7O[C@H](CO)[C@@H](O)[C@H](O[C@@H]8O[C@H](CO)[C@@H](O)[C@H](O)[C@H]8O)[C@H]7O)[C@H](O)[C@H]6O)[C@H](O)C[C@]5(C)[C@H]4CC[C@]3(C)[C@H]1[C@@H]2C | – | 19 µM (active)
CC(C)OC(=O)Cc1ccccc1 | inactive | –
BrC(Br)C(Br)(Br)Br | inactive | –

SMILES | outcome | AC50
O=[N+]([O-])c1ccc([As](=O)(O)O)cc1 | inactive | –
CCOC(=O)C1(c2ccccc2)CCN(CCC(C#N)(c2ccccc2)c2ccccc2)CC1 | inactive | –
CCCC(C)(COC(N)=O)COC(=O)NC(C)C (stereo not given) | inactive | –
C=CC[C@]1(O)CC[C@H]2[C@@H]3CCC4=CC(=O)CCC4=C3C=C[C@@]21C | inactive | –
O=c1c2ccccc2[se]n1-c1ccccc1 | inactive | –
COc1cccc2c1cc([N+](=O)[O-])c1c(C(=O)O)cc3c(c12)OCO3 | inactive | –
CCN(CC)CCO[C@H]1CC[C@@]2(C)C(=CC[C@@H]3[C@@H]2CC[C@]2(C)C(=O)CC[C@@H]32)C1 | inactive | –
C[C@]12C[C@H]3S[C@H]3C[C@@H]1CC[C@@H]1[C@@H]2CC[C@]2(C)[C@@H](O)CC[C@@H]12 | inactive | –
Nc1ccccc1C(=O)OCC=Cc1ccccc1 | – | 66.3 µM (active)
Nc1c(Br)cc([N+](=O)[O-])cc1[N+](=O)[O-] | inactive | –
CNC(=O)ON=C(CSC)C(C)(C)C | inactive | –
O=c1oc2ccccc2c(O)c1Cc1c(O)c2ccccc2oc1=O | – | 8.02 µM (active)
BrCCc1ccccc1 | inactive | –
Oc1cc(Cl)cc(Cl)c1 | inactive | –
CC(C)CON=O | inactive | –
N=C(N)[Se] | inactive | –
c1ccc2c(c1)cc1ccc3cccc4ccc2c1c34 | inactive | –
CCC[CH2][Sn]([CH2]CCC)([CH2]CCC)[O][Sn]([CH2]CCC)([CH2]CCC)[CH2]CCC | – | 0.708 µM (active)
O=C(O)/C=C\C(=O)O | inactive | –
Cc1cc(C(C)(C)c2cc(C)c(O)c(C)c2)cc(C)c1O | – | 44.8 µM (active)
